We go through 14 compounds from PubChem BioAssay.

One may read the inhibition as the change of the read-out against control, counted positive when it falls.

The source made the active and inactive calls.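 How the source made its calls, unless noted: active means inhibition at or above 50% at 10 µM; inactive means inhibition below 50%.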

Assay [1] is described as follows: inhibitors of TNFa-induced NFkB p65 translocation, primary screen, imaging, HUVEC, MLSMR starter and 10KST1 sets (AID 438;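 active means inhibition above 20% together with a positive visual image hit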;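 further: compound added about 3h40 before a 20 min TNFalpha stimulation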;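 on inhibition: signal is the nuclear over cytoplasmic p65 intensity ratio per well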). As to conditions: HUVEC TNFa-induced p65 nuclear translocation; cell count: measured here: nuclei count (cytotoxicity indicator), at 2.08 µM; inhibition: at 2 µM, stronger effect = higher value, 0% TNFa-plus-vehicle, 100% no-TNFa wells.
Assay [2] can be described thus: inhibitors of mutant huntingtin aggregation, primary screen, imaging, exon1htt(103Q)mCFP cells, high-content imaging (AID 483;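 active means visual image review flags a hit and inhibition of aggregation exceeds 20%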;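 further: compound exposure lasted 3 days before fixation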;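 on nuclei count: percent of the per-plate median nuclei count of sample wells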). The note with it: exon1htt(103Q)mCFP cell line, aggregate imaging, at 2 µM; inhibition of aggregation: stronger effect = higher value; nuclei count: measured here: cell count, toxicity.
Assay [3] in a line: inhibitors of E-selectin induction by TNFa, primary screen, imaging, HUVEC, immunofluorescence, MLSMR starter and 10KST1 sets (AID 487;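 active means visually confirmed hit in the image check and inhibition above 20%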;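 on inhibition: signal is fraction of cell area covered by stained E-selectin grains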;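 on nuclei count: 100% = median nuclei count of all wells on the same plate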). The note with it: HUVEC TNFalpha-induced E-selectin immunofluorescence imaging, at 2 µM; inhibition: stronger effect = higher value; nuclei count: measured here: cell number, toxicity.
Assay [4] addresses Voltage-gated potassium channel subunit beta-2 (Rattus norvegicus) (UniProt P62483). The assay is described as follows: KvBeta enzyme negative modulators, primary screen, biochemical, NADPH fluorescence (AID 622;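 active means fluorescence slope higher than the sample average by over 3 SD, cut at about -0.22 in these data, passing the limit was not always enough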;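 further: slope of raw intensity against log time taken from 70 to 1610 s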). As to conditions: recombinant KvBeta, 4-cyanobenzaldehyde reduction, at 10 µM, stronger effect = higher value.
The target is the same in assay [5]. Description: KvBeta positive modulators, primary screen, biochemical, NADPH fluorescence (AID 623;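 active means NADPH fluorescence slope more negative than the mean of all samples by about 3 SD, 99.7% confidence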;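 further: fluorescence intensity change per second fitted from 20 to 320 s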). As to conditions: Recombinant KvBeta, NADPH fluorescence decrease slope, 10 min; at 10 µM; stronger effect = lower value.
Assay [6] deals with Alpha-2C adrenergic receptor (Homo sapiens) (UniProt P18825). Description: modulators of alpha2C/GIRK thallium flux, primary screen, cell-based, HEK293 alpha2C/GIRK1/2 (AID 624;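 active means fluorescence slope after compound addition differing from the mean of all screened samples at 99.7% confidence, in either direction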;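 further: slope of fluorescence ratio to pre-addition baseline per second over 15 to 24 s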). The note with it: thallium flux BTC fluorescence, at 10 µM, actives lie on both sides.
Sequence of Alpha-2C adrenergic receptor (Homo sapiens) (P18825 whole entry, looked up): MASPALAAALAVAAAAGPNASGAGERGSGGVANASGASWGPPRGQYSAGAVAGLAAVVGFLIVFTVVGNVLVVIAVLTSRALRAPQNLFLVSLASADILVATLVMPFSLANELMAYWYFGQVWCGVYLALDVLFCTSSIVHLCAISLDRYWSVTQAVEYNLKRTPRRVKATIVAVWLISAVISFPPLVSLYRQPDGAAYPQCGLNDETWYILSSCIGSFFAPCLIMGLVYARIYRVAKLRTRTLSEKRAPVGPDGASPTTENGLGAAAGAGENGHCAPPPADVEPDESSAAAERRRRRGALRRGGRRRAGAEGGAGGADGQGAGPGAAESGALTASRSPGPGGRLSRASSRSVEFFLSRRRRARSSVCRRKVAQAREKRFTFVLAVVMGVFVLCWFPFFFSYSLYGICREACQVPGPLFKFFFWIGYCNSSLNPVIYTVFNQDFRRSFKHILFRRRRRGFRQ
A short description of assay [7]: inhibitors of Sendai virus-induced IRF3 signaling, primary screen, TLR/RLR signaling modifier project, cell-based, Sendai virus stimulus, luciferase, 10K MLSCN set (AID 602276).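 Further: firefly luciferase from ISG56 promoter only with Renilla not read in this screen; 0% = Sendai virus plus DMSO and 100% = medium plus DMSO without virus.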 As to conditions: HEK293 RL24 IRF3 luciferase reporter, at 10 µM, stronger effect = higher value.
Assay [8] can be described thus: inhibitors of poly I:C-induced TLR3 signaling, primary screen, cell-based, poly I:C stimulus, luciferase, 10K MLSCN set (AID 602277;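 active means inhibition of the reporter signal at or above 50%; inactive means inhibition below 50%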). As to conditions: HEK293-TLR3 RL24 IRF3 luciferase reporter, at 10 µM, stronger effect = higher value. On the technique in general: Reporter assays use an easily measured gene product as a stand-in for the process of interest.

Sequence of Voltage-gated potassium channel subunit beta-2 (Rattus norvegicus) (P62483 whole entry, looked up): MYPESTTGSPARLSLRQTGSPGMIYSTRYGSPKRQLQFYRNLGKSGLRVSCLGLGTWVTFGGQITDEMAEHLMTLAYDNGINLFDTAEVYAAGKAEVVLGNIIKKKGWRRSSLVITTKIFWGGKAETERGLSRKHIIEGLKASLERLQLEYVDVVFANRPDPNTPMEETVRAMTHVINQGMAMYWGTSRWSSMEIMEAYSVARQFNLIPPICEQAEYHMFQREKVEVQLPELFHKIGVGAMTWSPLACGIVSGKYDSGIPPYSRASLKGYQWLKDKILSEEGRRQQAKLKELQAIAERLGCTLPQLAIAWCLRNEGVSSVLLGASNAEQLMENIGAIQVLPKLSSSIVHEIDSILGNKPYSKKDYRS

Turning to `Cc1cccc(NC2SC(=O)N(c3ccccc3)C2=O)c1` (centres undefined), in assay [1], the cell count worked out at 152. Also, the inhibition in assay [1] was -14.3% (inactive); in assay [3], 26.4% (inactive); in assay [7], -2.7% (inactive); in assay [8], -12.1% (inactive). Besides, the inhibition of aggregation in assay [2] is 11.5% (inactive). The nuclei count in assay [2] was 92.8%; in assay [3] it was 80.9%. The fluorescence slope in assay [4] is -0.377 (inactive). The NADPH fluorescence slope in assay [5] was 5.7e-06 (inactive). The slope in assay [6] is 0.00476 (inactive).

In the case of `O=S(=O)(c1ccc2c(c1)OCCO2)N1CCN(Cc2ccc3c(c2)OCO3)CC1`, in assay [1], the cell count was 632. For the same compound, the inhibition in assay [1] is 1.9% (inactive); in assay [3] it was -24.5% (inactive); in assay [7], 9.49% (inactive); in assay [8], 25.6% (inactive). For the same compound, the inhibition of aggregation in assay [2] is 0.7% (inactive). The results for the nuclei count in assay [2] and in assay [3] were 100% and 113%, respectively. Moreover, the fluorescence slope in assay [4] is -0.345 (inactive). For the same compound, the NADPH fluorescence slope in assay [5] was -5.1e-05 (inactive). In addition, the slope in assay [6] is 0.00449 (inactive).

With `CCc1nc(C)c(C#N)c2cc(OC)c(OC)cc12`, in assay [1], the cell count turned out to be 387. Further, the inhibition is -1.1% (inactive) in assay [1], -7.1% (inactive) in assay [3], 15.2% (inactive) in assay [7] and 21.3% (inactive) in assay [8]. The inhibition of aggregation in assay [2] is -2.1% (inactive). Also, the nuclei count amounted to 79.3% in assay [2] and 97.7% in assay [3]. For the same compound, the fluorescence slope in assay [4] is -0.446 (inactive). The NADPH fluorescence slope in assay [5] was -7.7e-05 (inactive). The slope in assay [6] is 0.00607 (inactive).

`COc1cccc(NC(=O)COC(=O)c2ccco2)c1`: the cell count in assay [1] was 393. Further, the inhibition in assay [1] was -4% (inactive); in assay [3], -0.6% (inactive); in assay [7] it was 13.4% (inactive); in assay [8] it was 20.6% (inactive). The inhibition of aggregation in assay [2] was -17.7% (inactive). For the same compound, the values for the nuclei count in assay [2] and in assay [3] were 92.3% and 122%, respectively. Further, the fluorescence slope in assay [4] was -0.47 (inactive). The NADPH fluorescence slope in assay [5] is 7.3e-06 (inactive). Moreover, in assay [6], the slope was 0.00724 (inactive).

On to `O=C(c1cc2cc(Cl)cc(Cl)c2oc1=O)N1CCOCC1`, for which, in assay [1], the cell count worked out at 275. Besides, the inhibition in assay [1] was 13.1% (inactive); in assay [3], -63.2% (inactive); in assay [7] it was 26.9% (inactive); in assay [8] it was 30.3% (inactive). The inhibition of aggregation in assay [2] is -12% (inactive). The nuclei count stood at 87.4% in assay [2] and 110% in assay [3]. Besides, the fluorescence slope in assay [4] is -0.48 (inactive). For the same compound, in assay [5], the NADPH fluorescence slope was -6.7e-05 (inactive). For the same compound, the slope in assay [6] is 0.0058 (inactive).

In the case of `COC(=O)c1ccccc1NC1c2ccccc2C(=O)N1c1cccnc1` (centres undefined), in assay [1], the cell count worked out at 725. For the same compound, the inhibition in assay [1] is -6.7% (inactive); in assay [3] it was -26.4% (inactive); in assay [7], 5.35% (inactive); in assay [8], 16.8% (inactive). The inhibition of aggregation in assay [2] is -10.5% (inactive). Also, the nuclei count was found to be 100% in assay [2] and 112% in assay [3]. Also, in assay [4], the fluorescence slope was -0.53 (inactive). Further, the NADPH fluorescence slope in assay [5] is -4.7e-05 (inactive). In addition, in assay [6], the slope is 0.00566 (inactive).

For the compound `Cn1c(SCc2c(F)cccc2Cl)nnc1-c1cccs1`, in assay [1], the cell count came out at 662. In addition, the inhibition was 9.6% (inactive) in assay [1], -9.9% (inactive) in assay [3], -93.7% (inactive) in assay [7] and -167% (inactive) in assay [8]. In addition, in assay [2], the inhibition of aggregation is -11.9% (inactive). The nuclei count in assay [2] was 25.4%; in assay [3] it was 115%. Further, the fluorescence slope in assay [4] is -0.445 (inactive). Further, in assay [5], the NADPH fluorescence slope was -2.8e-05 (inactive). Besides, the slope in assay [6] was 0.00484 (inactive).

In the case of `Cn1c(=O)c(C(=O)Nc2cccnc2)c(O)c2ccccc21`, in assay [1], the cell count amounted to 632. In addition, the inhibition in assay [1] was 5.5% (inactive); in assay [3], -74% (inactive); in assay [7] it was -29.2% (inactive); in assay [8], -42.3% (inactive). Also, the inhibition of aggregation in assay [2] was 0.5% (inactive). The nuclei count in assay [2] amounted to 128%; in assay [3], 112%. Also, the fluorescence slope in assay [4] is -0.479 (inactive). Moreover, the NADPH fluorescence slope in assay [5] is -4.8e-05 (inactive). In addition, the slope in assay [6] is 0.0062 (inactive).

Regarding `O=C(COC(=O)c1cnccn1)c1ccc(OC(=O)c2ccccc2)cc1`, the cell count in assay [1] was determined as 214. In addition, the inhibition in assay [1] is -7.5% (inactive); in assay [3], -170% (inactive); in assay [7], 18.9% (inactive); in assay [8] it was 35.6% (inactive). Moreover, the inhibition of aggregation in assay [2] is 21.7% (inactive). Further, the figures for the nuclei count in assay [2] and in assay [3] were 95.2% and 132%, respectively. Moreover, in assay [4], the fluorescence slope was -0.359 (inactive). Also, the NADPH fluorescence slope in assay [5] was -6.1e-05 (inactive). The slope in assay [6] was 0.00809 (inactive).

For the compound `O=C1C(Cl)=C(N2CCCCC2)C(=O)N1c1ccccc1Cl`, in assay [1], the cell count worked out at 450. The inhibition in assay [1] is 4.4% (inactive); in assay [3], -57.1% (inactive); in assay [7], 16.8% (inactive); in assay [8], 24.8% (inactive). Besides, the inhibition of aggregation in assay [2] is -0.8% (inactive). Further, the nuclei count in assay [2] turned out to be 105%; in assay [3] it was 126%. Moreover, in assay [4], the fluorescence slope is -0.465 (inactive). In addition, the NADPH fluorescence slope in assay [5] is -0.000114 (inactive). Also, the slope in assay [6] is 0.00518 (inactive).

As for `CC1=C(C(=O)N2CCCCC2)C2(CCC(C)CC2)OC1=O` (centres undefined), the cell count in assay [1] was determined as 759. Moreover, the inhibition in assay [1] is -1.1% (inactive); in assay [3], -27.8% (inactive); in assay [7], 15.2% (inactive); in assay [8], 20.4% (inactive). In addition, the inhibition of aggregation in assay [2] was -11.5% (inactive). In addition, the nuclei count was 118% in assay [2] and 120% in assay [3]. In addition, in assay [4], the fluorescence slope is -0.524 (inactive). Moreover, the NADPH fluorescence slope in assay [5] is -1.1e-05 (inactive). The slope in assay [6] was 0.00741 (inactive).

In the case of `CCn1c(=N)n(CC(O)c2ccco2)c2ccccc21` (centres undefined), the cell count in assay [1] came out at 321. Besides, the inhibition in assay [1] is -8.1% (inactive); in assay [3], -33% (inactive); in assay [7], 10.3% (inactive); in assay [8], 24.1% (inactive). The inhibition of aggregation in assay [2] was -20.7% (inactive). For the same compound, the nuclei count in assay [2] came out at 87.8%; in assay [3], 110%. In assay [4], the fluorescence slope is -0.358 (inactive). In assay [5], the NADPH fluorescence slope was -5.8e-05 (inactive). Further, the slope in assay [6] was 0.00623 (inactive).

Take `O=C(NCC12CC3CC(C1)CC(CNC(=O)N1CCCC1)(C3)C2)N1CCCC1`: the cell count in assay [1] was 633. In addition, the inhibition in assay [1] is 2.2% (inactive); in assay [3], -37.7% (inactive); in assay [7], 19.1% (inactive); in assay [8] it was 22.9% (inactive). Moreover, the inhibition of aggregation in assay [2] is 3.3% (inactive). For the same compound, the nuclei count is 92.2% in assay [2] and 112% in assay [3]. For the same compound, in assay [4], the fluorescence slope was -0.463 (inactive). In addition, in assay [5], the NADPH fluorescence slope was -6e-05 (inactive). For the same compound, the slope in assay [6] is 0.00588 (inactive).

As for `COc1cc(Br)cc(/C=N/c2ncn[nH]2)c1O`, the cell count in assay [1] was found to be 376. In addition, the inhibition in assay [1] was -8.7% (inactive); in assay [3] it was -35% (inactive); in assay [7], 12.8% (inactive); in assay [8] it was 24.8% (inactive). For the same compound, the inhibition of aggregation in assay [2] was -2.5% (inactive). Further, the nuclei count in assay [2] turned out to be 101%; in assay [3] it was 117%. Moreover, the fluorescence slope in assay [4] is -0.467 (inactive). In assay [5], the NADPH fluorescence slope was 7.7e-05 (inactive). The slope in assay [6] is 0.00616 (inactive).
